Data on four compounds can be found in PubChem BioAssay (EPA / NIEHS).

As usually defined, the AC50 is the concentration giving half of the maximal activity seen.

Records with an inconclusive call do not appear. Calls of active or inactive are those of the source. The calls were made as follows, unless noted: active = hit-call score of the fitted dose curve at least 0.9, where 1 is the maximum; inactive = score below 0.9.

The nature of test [1]: ATG_RORE_CIS: Attagene CIS-FACTORIAL HepG2 Assay for human RAR-related Orphan Receptor Element (RORE) (AID 2282959). As to conditions: HepG2 Attagene cis-factorial RORE reporter, mRNA; actives raise or lower the signal. The essentials: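 Measured here: transcript induction of a cis-regulated reporter in HepG2 cells transiently transfected via FuGene 6. After 24 h, RNA was processed by RT-PCR and fluorescent capillary electrophoresis; DMSO defined baseline activity.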

The nature of test [2]: ATG_Sox_CIS: Attagene CIS-FACTORIAL HepG2 Assay for human SRY-box transcription factor (SOX) (AID 2282960). Conditions: HepG2 Attagene cis-factorial SOX reporter, mRNA; actives raise or lower the signal. A digest of the protocol:
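Using transiently transfected HepG2 cells, reporter transcription driven by cis elements was assessed 24 h after dosing. Signal was fluorescence of capillary-separated RT-PCR products, with DMSO defining baseline activity.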

Test [3] concerns the target Transcription factor Sp1 (Homo sapiens) (UniProt P08047). The experiment in a line: ATG_Sp1_CIS: Attagene CIS-FACTORIAL HepG2 Assay for human Specificity Protein 1 (Sp1) (AID 2282961). As to conditions: HepG2 Sp1 cis-reporter transcription, actives raise or lower the signal. A digest of the protocol:
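After transient transfection of HepG2 cells with cis-promoter reporter units and 24 h chemical treatment, reporter transcripts were quantified by RT-PCR and capillary electrophoresis fluorescence. Gain- and loss-of-signal fitted against DMSO.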

Test [4] is described as follows: ATG_SREBP_CIS: Attagene CIS-FACTORIAL HepG2 Assay for human Sterol Regulatory Element Binding (SREBP) (AID 2282962). Conditions: HepG2 Attagene cis-factorial SREBP reporter, mRNA; actives raise or lower the signal. The essentials: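 Twenty-four hours after chemical dosing of transfected HepG2 cultures, reporter RNA was converted to cDNA, amplified, end-labelled with 6-FAM and resolved by capillary electrophoresis. Responses were fitted relative to DMSO.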

Test [5] addresses Signal transducer and activator of transcription 3 (Homo sapiens) (UniProt P40763). The experiment in a line: ATG_STAT3_CIS: Attagene CIS-FACTORIAL HepG2 Assay for human Signal Transducer and Activator of Transcription 3 (STAT3) (AID 2282963). Conditions: HepG2, Attagene cis-factorial STAT3 reporter transcription; actives raise or lower the signal. The essentials: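 Endogenous STAT3-responsive cis-element activity was read in transiently transfected HepG2 cells after 24 h treatment. Reporter transcripts were quantified via RT-PCR and capillary electrophoresis, with DMSO as negative control and bidirectional curve fitting.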

Test [6] is described as follows: ATG_TA_CIS: Attagene CIS-FACTORIAL HepG2 Assay for human TA Basal Promoter (AID 2282964). Conditions: HepG2 Attagene CIS-factorial TA basal promoter reporter; actives raise or lower the signal. The essentials:
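Multiplexed mRNA reporter assay, HepG2, 24 h. Reporter cDNA amplified, 6-FAM primer-extended, HpaI-cut, CE-sized; DMSO = negative control and baseline.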

A short description of test [7]: ATG_TCF_b_cat_CIS: Attagene CIS-FACTORIAL HepG2 Assay for human T-Cell-Factor with beta-catenin (TCF/b-cat) (AID 2282965). As to conditions: HepG2 TCF/beta-catenin cis-reporter transcription, actives raise or lower the signal. The essentials:
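Endogenous TCF/LEF activity read as reporter transcript level via RT-PCR and capillary electrophoresis fluorescence in transfected HepG2, 24 h exposure; gain or loss of signal fitted against DMSO controls.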

Test [8] can be described thus: ATG_TAL_CIS: Attagene CIS-FACTORIAL HepG2 Assay for human TAL Basal Promoter (AID 2282966).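 Also: background control endpoint measuring basal TAL promoter reporter mRNA not a specific factor.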 Conditions: HepG2 Attagene cis-factorial TAL promoter reporter; actives raise or lower the signal. A digest of the protocol:
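HepG2 cells transiently transfected with multiplexed cis-promoter reporter units, dosed 24 h. Reporter mRNA quantified by RT-PCR, 6-FAM labelling, HpaI digestion and capillary electrophoresis; TAL basal promoter serves as background control, fitted bidirectionally versus DMSO.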

The nature of test [9]: ATG_TGFb_CIS: Attagene CIS-FACTORIAL HepG2 Assay for human Transforming Growth Factor (TGF) (AID 2282967). As to conditions: HepG2 Attagene CIS TGFb reporter, mRNA transcription; actives raise or lower the signal. A digest of the protocol: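 Transcript-level reporter readout: HepG2 transfectants, 24 h exposure, RNA to cDNA, reporter-specific PCR, fluorescent primer extension, capillary sizing against ROX standards. Gain- or loss-of-signal relative to DMSO.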

A short description of test [10]: ATG_VDRE_CIS: Attagene CIS-FACTORIAL HepG2 Assay for human Vitamin D Receptor Element (VDRE) (AID 2282968). As to conditions: HepG2 VDRE cis-reporter transcription, actives raise or lower the signal. A digest of the protocol:
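Reporter mRNA induction, quantified by capillary electrophoresis of fluorescently labelled RT-PCR products, was read 24 h after dosing HepG2 cells carrying transiently transfected cis-regulated reporter units; gain or loss relative to DMSO.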

In test [11] the target is Estrogen receptor (Homo sapiens) (UniProt P03372). Description: ATG_ERa_TRANS: Attagene TRANS-FACTORIAL HepG2 Assay for human Estrogen Receptor alpha (ERa) (AID 2282970; active = hit-call score of the fitted dose curve at least 0.9, where 1 is the maximum). Conditions: HepG2 Attagene TRANS ERa GAL4 reporter, mRNA. The essentials: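 HepG2 cells transiently transfected with multiplexed GAL4-UAS reporter units read out chimeric NR-Gal4 activity. After 24 h compound exposure, reporter mRNA was quantified by RT-PCR, 6-FAM labeling, HpaI digestion and capillary electrophoresis, relative to DMSO.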
Sequence of Estrogen receptor (Homo sapiens) (P03372 whole entry, looked up, the tested form may be a part): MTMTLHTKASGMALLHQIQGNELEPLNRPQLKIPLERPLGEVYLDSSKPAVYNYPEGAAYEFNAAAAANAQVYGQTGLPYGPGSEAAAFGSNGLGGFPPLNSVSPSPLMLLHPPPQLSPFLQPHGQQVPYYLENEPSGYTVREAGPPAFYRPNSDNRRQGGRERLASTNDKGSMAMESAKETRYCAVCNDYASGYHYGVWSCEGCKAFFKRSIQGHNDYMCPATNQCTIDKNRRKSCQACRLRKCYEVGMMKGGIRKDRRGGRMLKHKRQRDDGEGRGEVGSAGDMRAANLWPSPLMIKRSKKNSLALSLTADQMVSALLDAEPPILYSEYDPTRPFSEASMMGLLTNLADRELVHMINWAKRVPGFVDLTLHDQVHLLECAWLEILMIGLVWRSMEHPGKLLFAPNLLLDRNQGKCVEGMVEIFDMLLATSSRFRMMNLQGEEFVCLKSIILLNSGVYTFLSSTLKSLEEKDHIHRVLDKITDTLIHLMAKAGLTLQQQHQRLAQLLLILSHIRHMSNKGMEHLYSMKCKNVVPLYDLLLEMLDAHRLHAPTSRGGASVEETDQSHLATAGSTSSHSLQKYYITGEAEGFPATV

Test [12] addresses X-box-binding protein 1 (Homo sapiens) (UniProt P17861). Description: ATG_Xbp1_CIS: Attagene CIS-FACTORIAL HepG2 Assay for human X-box Binding Protein 1 (XBP1) (AID 2282972). Conditions: HepG2 XBP1 cis-element reporter, Attagene multiplex; actives raise or lower the signal. The essentials:
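After a 24-hour chemical exposure of HepG2 cells carrying cis-regulated reporters, reporter mRNA levels are assessed. Quantification uses RT-PCR, 6-FAM labelling and capillary electrophoresis. Gain- or loss-of-signal is fitted against DMSO.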

The target of test [13] is Glucocorticoid receptor (Homo sapiens) (UniProt P04150). Description: ATG_GR_TRANS: Attagene TRANS-FACTORIAL HepG2 Assay for human Glucocorticoid Receptor (GR) (AID 2282978; active = hit-call score of the fitted dose curve at least 0.9, where 1 is the maximum;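 also: activators score as hits since higher reporter transcript over DMSO is fitted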). As to conditions: HepG2 Attagene TRANS GR reporter, mRNA transcription. The essentials: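 HepG2 transient transfection, multiple reporter units, GAL4-UAS under NR-GAL4 chimera control. 24 h treatment. Reporter mRNA by RT-PCR/CE fluorescence, DMSO as negative control.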
Sequence of Glucocorticoid receptor (Homo sapiens) (P04150 whole entry, looked up, the tested form may be a part): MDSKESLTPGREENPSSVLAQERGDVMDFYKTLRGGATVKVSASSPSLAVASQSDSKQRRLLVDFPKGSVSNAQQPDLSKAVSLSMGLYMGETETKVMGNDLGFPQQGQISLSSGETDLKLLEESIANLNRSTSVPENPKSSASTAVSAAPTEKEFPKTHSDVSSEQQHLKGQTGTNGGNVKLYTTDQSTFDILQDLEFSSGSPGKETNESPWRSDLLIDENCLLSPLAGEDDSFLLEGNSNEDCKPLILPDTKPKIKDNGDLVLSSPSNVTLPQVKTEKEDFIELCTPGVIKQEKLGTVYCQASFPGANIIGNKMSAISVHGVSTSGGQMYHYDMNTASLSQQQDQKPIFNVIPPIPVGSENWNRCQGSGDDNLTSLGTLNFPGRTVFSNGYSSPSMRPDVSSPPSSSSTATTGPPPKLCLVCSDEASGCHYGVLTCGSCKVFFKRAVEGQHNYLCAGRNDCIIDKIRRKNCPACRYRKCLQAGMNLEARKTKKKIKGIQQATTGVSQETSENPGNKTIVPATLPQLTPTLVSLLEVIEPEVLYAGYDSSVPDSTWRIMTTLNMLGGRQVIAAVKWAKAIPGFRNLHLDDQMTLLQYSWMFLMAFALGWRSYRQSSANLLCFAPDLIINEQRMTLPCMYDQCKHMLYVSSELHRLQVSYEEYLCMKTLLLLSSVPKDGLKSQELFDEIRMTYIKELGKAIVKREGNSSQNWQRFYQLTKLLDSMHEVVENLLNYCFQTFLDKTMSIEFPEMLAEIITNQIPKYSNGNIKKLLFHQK

Test [14] concerns the target Bile acid receptor (Homo sapiens) (UniProt Q96RI1). Description: ATG_FXR_TRANS: Attagene TRANS-FACTORIAL HepG2 Assay for Farnesoid X Receptor (FXR) (AID 2282979; active = hit-call score of the fitted dose curve at least 0.9, where 1 is the maximum;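 also: hits raise reporter mRNA above DMSO so AC50 marks FXR activation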). Conditions: HepG2 Attagene TRANS FXR-GAL4 reporter transcription. The essentials: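 HepG2 cells were transiently transfected with GAL4-UAS reporters driven by chimeric NR-Gal4 proteins and dosed for 24 h. Reporter mRNA was quantified by RT-PCR, fluorescent labelling, HpaI digestion and capillary electrophoresis, with gain of signal scored versus DMSO.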

The nature of test [15]: ATG_GAL4_TRANS: Attagene TRANS-FACTORIAL HepG2 Assay for GAL4 (Internal Marker) (AID 2282976; active = hit-call score of the fitted dose curve at least 0.9, where 1 is the maximum). As to conditions: HepG2 Attagene TRANS GAL4 internal marker reporter. The essentials: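 Background-control readout: GAL4-UAS reporter transcript in transiently transfected HepG2 cells after 24 h compound exposure. Measured by RT-PCR, 6-FAM primer extension, HpaI digest and capillary electrophoresis; gain-of-signal fit versus DMSO.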

Test [16] deals with Steroid hormone receptor ERR1 (Homo sapiens) (UniProt P11474). Description: ATG_ERRa_TRANS: Attagene TRANS-FACTORIAL HepG2 Assay for human Estrogen-Related Receptor alpha (ERRa) (AID 2282971; active = hit-call score of the fitted dose curve at least 0.9, where 1 is the maximum). As to conditions: HepG2 Attagene TRANS reporter, ERRa transactivation. A digest of the protocol:
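HepG2 cells transiently transfected with GAL4-UAS reporter units and chimeric NR-Gal4 constructs; after 24 hour compound incubation, reporter mRNA quantified by RT-PCR, fluorescent labelling and capillary electrophoresis, gain of signal versus DMSO.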

Test [17] concerns the target Estrogen-related receptor gamma (Homo sapiens) (UniProt P62508). The experiment in a line: ATG_ERRg_TRANS: Attagene TRANS-FACTORIAL HepG2 Assay for human Estrogen-Related Receptor gamma (ERRg) (AID 2282977; active = hit-call score of the fitted dose curve at least 0.9, where 1 is the maximum;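 also: hits increase reporter signal over DMSO so potencies reflect activators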). As to conditions: HepG2 Attagene TRANS reporter, ERRg transactivation. The essentials: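 HepG2 cells transiently transfected with multiplexed GAL4-UAS reporter units driven by chimeric NR-Gal4 proteins; 24 h exposure. Reporter mRNA quantified by RT-PCR, fluorescent labelling, HpaI digestion and capillary electrophoresis; gain of signal vs DMSO.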

Sequence of Bile acid receptor (Homo sapiens) (Q96RI1 whole entry, looked up, the tested form may be a part): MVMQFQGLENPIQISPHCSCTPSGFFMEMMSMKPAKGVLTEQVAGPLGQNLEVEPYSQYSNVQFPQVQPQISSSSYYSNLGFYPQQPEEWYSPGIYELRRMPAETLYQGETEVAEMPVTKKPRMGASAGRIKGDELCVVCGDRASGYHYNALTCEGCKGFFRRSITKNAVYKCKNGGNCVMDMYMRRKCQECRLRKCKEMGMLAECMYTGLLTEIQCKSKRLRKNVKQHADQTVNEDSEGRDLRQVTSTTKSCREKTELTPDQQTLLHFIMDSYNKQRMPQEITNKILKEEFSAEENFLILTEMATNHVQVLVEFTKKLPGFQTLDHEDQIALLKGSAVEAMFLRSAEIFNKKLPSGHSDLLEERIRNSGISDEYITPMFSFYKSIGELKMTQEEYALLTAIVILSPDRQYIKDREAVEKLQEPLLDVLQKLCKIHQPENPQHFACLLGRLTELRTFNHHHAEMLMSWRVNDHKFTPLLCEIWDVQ
Sequence of Signal transducer and activator of transcription 3 (Homo sapiens) (P40763 whole entry, looked up): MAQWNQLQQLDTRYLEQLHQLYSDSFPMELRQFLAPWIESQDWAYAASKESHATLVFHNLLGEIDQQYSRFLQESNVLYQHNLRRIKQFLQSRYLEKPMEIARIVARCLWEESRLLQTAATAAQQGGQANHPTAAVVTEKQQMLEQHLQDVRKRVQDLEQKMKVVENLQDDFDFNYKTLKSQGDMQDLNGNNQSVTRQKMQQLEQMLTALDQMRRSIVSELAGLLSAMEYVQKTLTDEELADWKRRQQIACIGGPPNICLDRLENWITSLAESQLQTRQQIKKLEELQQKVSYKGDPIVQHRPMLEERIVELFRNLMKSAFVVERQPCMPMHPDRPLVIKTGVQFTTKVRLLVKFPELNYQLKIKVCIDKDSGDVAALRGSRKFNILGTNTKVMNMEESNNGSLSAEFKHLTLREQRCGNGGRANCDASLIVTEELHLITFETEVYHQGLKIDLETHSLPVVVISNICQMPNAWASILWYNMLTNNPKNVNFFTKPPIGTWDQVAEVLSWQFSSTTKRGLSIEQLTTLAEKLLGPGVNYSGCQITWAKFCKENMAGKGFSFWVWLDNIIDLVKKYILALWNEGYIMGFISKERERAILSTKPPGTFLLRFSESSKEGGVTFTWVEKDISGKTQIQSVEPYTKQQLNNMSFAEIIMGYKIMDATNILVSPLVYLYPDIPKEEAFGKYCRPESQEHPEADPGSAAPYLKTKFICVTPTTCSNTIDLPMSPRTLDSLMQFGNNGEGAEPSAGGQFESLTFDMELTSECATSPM
Sequence of X-box-binding protein 1 (Homo sapiens) (P17861 whole entry, looked up): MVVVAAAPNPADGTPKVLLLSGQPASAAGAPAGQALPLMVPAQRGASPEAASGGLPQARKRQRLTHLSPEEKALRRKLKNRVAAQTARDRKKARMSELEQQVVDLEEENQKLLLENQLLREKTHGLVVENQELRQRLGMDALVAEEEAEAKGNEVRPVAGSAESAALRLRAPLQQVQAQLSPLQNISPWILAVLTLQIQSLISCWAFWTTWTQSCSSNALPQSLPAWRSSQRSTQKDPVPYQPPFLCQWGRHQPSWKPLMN
Sequence of Transcription factor Sp1 (Homo sapiens) (P08047 whole entry, looked up): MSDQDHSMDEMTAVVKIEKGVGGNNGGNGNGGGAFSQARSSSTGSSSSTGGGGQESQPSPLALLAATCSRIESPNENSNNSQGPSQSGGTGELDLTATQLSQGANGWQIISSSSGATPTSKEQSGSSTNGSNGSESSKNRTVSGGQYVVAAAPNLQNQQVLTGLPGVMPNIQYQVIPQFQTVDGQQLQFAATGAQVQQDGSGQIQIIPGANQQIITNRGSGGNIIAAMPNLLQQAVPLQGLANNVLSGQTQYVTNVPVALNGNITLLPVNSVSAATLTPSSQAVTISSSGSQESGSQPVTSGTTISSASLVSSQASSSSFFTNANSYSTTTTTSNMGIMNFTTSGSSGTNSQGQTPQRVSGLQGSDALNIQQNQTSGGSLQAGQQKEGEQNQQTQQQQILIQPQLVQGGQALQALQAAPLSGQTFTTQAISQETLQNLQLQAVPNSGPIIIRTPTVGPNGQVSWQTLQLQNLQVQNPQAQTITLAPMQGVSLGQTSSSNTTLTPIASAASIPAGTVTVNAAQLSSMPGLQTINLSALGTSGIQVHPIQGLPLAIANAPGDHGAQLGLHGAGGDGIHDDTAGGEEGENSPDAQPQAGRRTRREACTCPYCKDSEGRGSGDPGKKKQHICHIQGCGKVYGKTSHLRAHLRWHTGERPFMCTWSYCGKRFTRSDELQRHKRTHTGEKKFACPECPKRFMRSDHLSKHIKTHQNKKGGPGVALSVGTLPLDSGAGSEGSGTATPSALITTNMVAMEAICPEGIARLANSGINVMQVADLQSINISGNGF
Sequence of Estrogen-related receptor gamma (Homo sapiens) (P62508 whole entry, looked up, the tested form may be a part): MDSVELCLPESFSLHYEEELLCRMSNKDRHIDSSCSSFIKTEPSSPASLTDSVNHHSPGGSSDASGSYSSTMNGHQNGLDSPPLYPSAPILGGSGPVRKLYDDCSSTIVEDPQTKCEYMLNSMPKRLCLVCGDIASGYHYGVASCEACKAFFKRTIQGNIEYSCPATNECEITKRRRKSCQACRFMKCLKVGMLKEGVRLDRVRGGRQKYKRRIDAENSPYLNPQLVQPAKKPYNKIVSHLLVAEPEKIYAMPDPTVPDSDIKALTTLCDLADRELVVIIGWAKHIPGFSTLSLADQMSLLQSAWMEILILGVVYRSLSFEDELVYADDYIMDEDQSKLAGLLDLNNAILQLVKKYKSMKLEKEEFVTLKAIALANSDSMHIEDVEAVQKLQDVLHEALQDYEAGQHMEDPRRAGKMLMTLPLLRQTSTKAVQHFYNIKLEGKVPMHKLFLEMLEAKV
Sequence of Steroid hormone receptor ERR1 (Homo sapiens) (P11474 whole entry, looked up, the tested form may be a part): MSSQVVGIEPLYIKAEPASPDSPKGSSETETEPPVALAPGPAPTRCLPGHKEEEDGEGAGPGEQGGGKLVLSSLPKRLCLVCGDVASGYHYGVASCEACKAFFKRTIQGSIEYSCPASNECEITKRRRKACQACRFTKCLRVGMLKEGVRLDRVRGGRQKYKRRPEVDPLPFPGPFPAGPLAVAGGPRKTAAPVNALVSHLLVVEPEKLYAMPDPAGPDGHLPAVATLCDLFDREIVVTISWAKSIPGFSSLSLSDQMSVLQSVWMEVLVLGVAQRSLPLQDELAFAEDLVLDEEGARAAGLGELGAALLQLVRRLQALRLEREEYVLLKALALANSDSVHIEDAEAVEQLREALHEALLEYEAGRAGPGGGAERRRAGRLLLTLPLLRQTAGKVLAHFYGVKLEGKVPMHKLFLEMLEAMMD

Take `CCCCCCCCCCCCN(C)C`: the result in test [1], in test [2], in [5], in [6], in test [9] and in test [11] was inactive. The result in [13] and in test [14] was inactive. Also, the AC50 in [3] is 53.2 µM (active); in test [4], 49 µM (active); in test [7], 48.4 µM (active); in test [8], 51.4 µM (active); in test [10], 33.4 µM (active); in test [12], 53.9 µM (active).

`OCC(c1ccc(Cl)cc1)c1ccc(Cl)cc1`: the compound was called inactive in [1], in [2], in [5], in [7], in test [8] and in [9]. Also, the result in test [10], in test [11], in test [13] and in [14] was inactive. The AC50 in test [3] was 53.2 µM (active); in test [4], 60.9 µM (active); in [6] it was 60.7 µM (active); in test [12], 56.3 µM (active).

Turning to `CC(=O)C(F)(F)C(F)(F)F`, the compound was called inactive in test [1], in test [2], in test [3], in test [4], in test [5] and in test [6]. The call in test [7], in [8], in [9], in test [10], in [11] and in test [12] was inactive. Besides, the call in test [15], in test [13] and in [14] was inactive.

For `CCOP(=S)(OCC)O/N=C(\C#N)c1ccccc1`, the outcome in test [1], in test [2], in test [3], in test [4], in test [5] and in [6] was inactive. Further, the outcome in test [7], in test [8], in test [9], in test [10], in test [16] and in test [12] was inactive. The result in test [15], in test [17], in test [13] and in [14] was inactive.
